# D1 allo mod: D1 CRE-luciferase signal change, two-sided – cell-based, HEK293 D1, dopamine EC30, D1 allosteric modulator project, primary screen; dopamine EC30 potentiation; actives deviate in either direction; AID 641, 2007; actives 5.9% (n = 58,000); D(1A) dopamine receptor (Homo sapiens), P21728; B-score at 10 µM;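 active = luminescence count or its row- and column-corrected plate score outside the 99.7% band of the plate's sample wells, on either side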
# BAP1 block: inhibitors of BAP1 deubiquitinase, primary screen, biochemical, Ub-AMC fluorescence, kinetic | recombinant BAP1, Ub-AMC hydrolysis fluorescence kinetic; stronger effect = lower value | calls only at 20 µM | actives 0.48% (n = 72,000) | AID 436, 2006;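 active = activity remaining at or below 50% of control, provided the compound also passes the data quality filters; inactive = the rest, including low values that fail the filters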;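 also: 100% = DMSO wells rate and 0% = substrate alone blank rate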
# Target sequence (Q92560 whole entry, looked up): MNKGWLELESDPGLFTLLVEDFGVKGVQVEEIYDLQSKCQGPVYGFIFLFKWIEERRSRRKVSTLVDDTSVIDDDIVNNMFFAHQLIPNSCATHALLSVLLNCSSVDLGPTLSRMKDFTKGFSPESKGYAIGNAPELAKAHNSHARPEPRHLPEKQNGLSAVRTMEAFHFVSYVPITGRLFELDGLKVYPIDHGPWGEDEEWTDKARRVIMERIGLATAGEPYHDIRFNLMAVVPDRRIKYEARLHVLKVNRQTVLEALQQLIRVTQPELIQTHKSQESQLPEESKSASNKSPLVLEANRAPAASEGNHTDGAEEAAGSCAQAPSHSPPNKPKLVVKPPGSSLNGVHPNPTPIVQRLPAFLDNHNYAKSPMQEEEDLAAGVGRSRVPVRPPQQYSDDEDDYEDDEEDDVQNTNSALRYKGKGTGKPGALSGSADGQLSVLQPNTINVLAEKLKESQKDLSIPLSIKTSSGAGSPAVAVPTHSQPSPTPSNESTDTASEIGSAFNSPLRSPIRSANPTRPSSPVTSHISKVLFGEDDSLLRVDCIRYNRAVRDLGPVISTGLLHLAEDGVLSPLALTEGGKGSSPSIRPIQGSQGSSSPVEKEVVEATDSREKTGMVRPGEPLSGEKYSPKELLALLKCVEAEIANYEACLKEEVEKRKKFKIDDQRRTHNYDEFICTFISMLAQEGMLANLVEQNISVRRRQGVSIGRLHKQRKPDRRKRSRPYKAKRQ
# DAT uptake mod: changed hDAT dopamine uptake under cocaine IC80, either direction, primary screen, cocaine antagonist project, cell-based, LLC-PK1 hDAT, [14C]-dopamine uptake, MLSMR; Sodium-dependent dopamine transporter (Homo sapiens), Q01959; LLC-PK1 hDAT cells, [14C]-dopamine uptake with cocaine IC80; actives deviate in either direction; B-score at 10 µM; actives 1.3% (n = 110,000);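 active = Z score or B-score, a plate-position-corrected score, falls beyond the plate's 99.7% confidence bounds, in either direction; inactive = both scores lie inside the 99.7% bounds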;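 also: scored against the spread of the other compound wells on the same plate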
# An asterisk follows results filed as active; i = inactive; . = no result given; + = active, no number; ! = repeats disagree. Many of the other results were omitted from the sample, so hits are more common in it than they were.
SMILES,D1 allo mod,BAP1 block,DAT uptake mod
COc1ccc(/C=C2\CCc3ccccc3C2=O)cc1OC,.,.,-1.17
Cc1ccc2oc(-c3ccc(C)c(NC(=O)c4ccc([N+](=O)[O-])cc4)c3)nc2c1,.,i,.
COc1ccc(CN2CCN(Cc3ccco3)CC2)cc1Br,.,i,.
O=C1C2CC=CCC2C(=O)N1c1ccc(Oc2ccc3ccccc3c2)cc1 (stereo not drawn),.,i,.
COc1ccc(NC(=O)COc2ccccc2C(C)C)c(OC)c1,.,i,.
CCn1c(SCC(=O)N2CCCc3ccccc32)nc2ccccc2c1=O,1.55,i,3.14*
CCOC(=O)c1sc(NC(=O)c2c(C)nn(Cc3ccccc3)c2C)cc1C,-3.2*,.,1.97
CCN1CC2=C(OC(N)=C(C#N)C2c2ccccc2)/C(=C\c2ccccc2)C1 (stereo not drawn),.,i,0.544
O=C(Nc1nc(-c2nc3ccccc3s2)cs1)C1CC1,-3.39*,i,0.763
COc1ccc(C(=O)COC(=O)CCN2C(=O)C3C4CC(C(Br)C4Br)C3C2=O)cc1 (stereo not drawn),.,.,-2.26*
NC(=O)CNC(=O)[C@@H]1CC2(CC(c3ccc(Cl)cc3)=NO2)CN1C(=O)c1ccccc1 (stereo partly drawn),.,.,-1.23
CCNC(=O)COc1ccc2ccccc2c1,0.447,i,0.446
CC1=C(C(=O)OCC2CCCCC2)C(c2cccc(Cl)c2)NC(=O)N1 (stereo not drawn),.,i,.
CCOC(=O)c1c(C)nc2ncccn12,0.297,.,-0.0676
COc1ccc(-n2nnnc2SC(C)C(N)=O)cc1 (stereo not drawn),0.0741,i,-5.16*
Nc1c(-c2ccc(Cl)cc2)cnn1-c1cccc([N+](=O)[O-])c1,.,.,-3.04*
C=CCNC(=O)C(Cc1ccccc1)C(=O)OCC (stereo not drawn),.,i,.
O=C(Nc1nncs1)c1ccc(S(=O)(=O)c2ccccc2)cc1,-0.473,i,-8.73*
CCN(CC)S(=O)(=O)c1ccc(OC)c(NC(=O)c2cccc([N+](=O)[O-])c2C)c1,.,.,-7.69*
COc1ccc(NC(=O)c2oc3ccc(S(=O)(=O)N4CCC5(CC4)OCCO5)cc3c2C)cc1,-3.27*,.,1.02
Cc1ccc(-n2nc3c(c2NC(=O)C2CC2)CSC3)c(C)c1,.,i,.
COc1ccc(N=c2oc3ccccc3cc2C(=O)Nc2ccccc2F)cc1,.,i,.
Cc1ccc(SCc2cn3c(C)csc3n2)cc1,-4.63*,i,0.454
CCCC(C(=O)NC1CCCC1)N(C(=O)Cn1nnc(-c2ccc(C)o2)n1)C1CCCC1 (stereo not drawn),-0.354,i,0.686
O=C(Nc1nncs1)C1COc2ccccc2O1 (stereo not drawn),-0.399,i,-0.229
SMILES,D1 allo mod,BAP1 block,DAT uptake mod
O=C(Nc1cccnc1)c1ccc(Oc2ccccc2)cc1,-6.38*,i,0.366
COc1ccc(Cc2nnc3n2N=C(c2cc4ccccc4o2)CS3)cc1OC,3.01*,i,1.13
Nc1nc(SCC(=O)Nc2cc(-c3ccccc3)nn2-c2ccccc2)n[nH]1,.,.,1.36*
CCCCn1c(-c2cccs2)nc2nc3ccccc3nc21,.,.,0.644
O=C(CN1CCCCC1)N1CCCc2ccccc21,.,.,-0.0924
C[C@H]1O[C@@H](O[C@H]2[C@@H](O)C[C@H](O[C@H]3[C@@H](O)C[C@H](O[C@H]4CC[C@@]5(C)[C@H](CC[C@@H]6[C@@H]5C[C@@H](O)[C@]5(C)[C@@H](C7=CC(=O)OC7)CC[C@]65O)C4)O[C@@H]3C)O[C@@H]2C)C[C@H](O)[C@@H]1O,.,.,-6.24*
Cc1nnc(SCC(=O)Nc2sc3c(c2C#N)CCCC3)s1,.,i,.
c1ccc(CN2CCN(c3ncnc4c3[nH]c3ccccc34)CC2)cc1,-4.86*,i,2.87
COc1ccc(C)cc1NC(=O)CNC(=O)Cn1ccc2ccccc2c1=O,0.278,i,-8.99*
COc1cc(C2C(C#N)=C(N)Oc3cc(C)oc(=O)c32)ccc1OC(=O)N1CCOCC1 (stereo not drawn),-3.72*,i,1.03
C=CCn1c(SCC(=O)NC2CCS(=O)(=O)C2)nc2scc(C3CC3)c2c1=O (stereo not drawn),2.1,i,-0.0412
Fc1ccc(Cn2nnc(-c3ccc(CN4CCOCC4)cc3)n2)cc1,0.0302,i,-7.95*
Cc1oc(-c2nc3ccccc3n2C)cc1C(=O)c1ccccc1,-3.77*,i,-0.0394
O=C(Nc1sc2c(c1C(=O)O)CCC2)c1ccccc1Br,.,i,.
CCOC(=O)N1C2=NC(C(=O)OC)=C(C(=O)OC)[C@@H]3N(C)c4ccc(OC)cc4[C@]23C[C@H]1C(=O)OC,.,.,1.61*
CCC(=O)c1ccc(N2CCOCC2)c(F)c1,.,.,-1.63
Cn1c(C(=O)NCCN2CCOCC2)cc2c(=O)n(C)c3ccccc3c21,-0.273,i,1.43
CCc1nc(N)c(C#N)c(-c2ccc(O)c(OC)c2)c1C,.,i,0.025
COc1ccc(C(=O)Nc2cc3nn(-c4ccccc4)nc3cc2C)cc1[N+](=O)[O-],.,i,.
O=C(Nc1c2c(nn1-c1ccc(Oc3ccccc3)cc1)CSC2)c1ccco1,.,i,.
NC(=O)CNC(=O)[C@@H]1CC2(CC(c3cccc(Br)c3)=NO2)CN1C(=O)c1ccc(Br)cc1 (stereo partly drawn),.,.,2.23*
Cc1cccc(-n2c(SCC(=O)Nc3ccc4c(c3)OCO4)nnc2-c2ccoc2C)c1,-3.36*,i,0.954
COc1ccc(-c2csc(NC(=O)c3ccc(S(=O)(=O)N4CCc5ccccc54)cc3)n2)cc1,.,i,.
CCCOc1cccc(C(=O)Nc2ccc(NC(=O)c3ccc(Br)cc3)cc2)c1,.,i,.
Cc1ccc2c(COC(=O)C3=COCCO3)cc(=O)oc2c1,-4.83*,i,-0.185
SMILES,D1 allo mod,BAP1 block,DAT uptake mod
CC(C)CCNS(=O)(=O)c1ccc(-c2ccc(S(=O)(=O)NCCC(C)C)cc2)cc1,.,.,1.07
CCCc1nc2oc3c(OC)ncnc3c2c2c1COC(C)(C)C2,.,.,1.15
[N-]=[N+]=CC(=O)CC(c1ccccc1)N1C(=O)c2ccccc2C1=O (stereo not drawn),0.424,i,.
CCN1C(=S)SC(=O)C1=C1C=C(C)N(CCO)C(C)=C1,0.0549,.,-0.484
CCOC(=O)Cn1nc(-c2ccccc2)nc1-c1ccccc1,-3.52*,i,0.13
O=C(c1cccc(Cl)c1)N1CCN(c2ccc(F)cc2)CC1,.,i,.
COc1ccc(CC(CC(=O)O)C(=O)Nc2ccc(Cl)cc2)cc1 (stereo not drawn),.,i,.
OCCCc1nc2ccccc2n1Cc1ccc2ccccc2c1,.,i,.
NC(N)=NS(=O)(=O)c1ccc(N=Cc2ccccc2[N+](=O)[O-])cc1,.,i,.
C=C(C)CN1CCN(c2cc(C)c(C#N)c3nc4ccccc4n23)CC1,.,i,.
COc1ccc(NC(C#N)c2ccc(OC)cc2)cc1 (stereo not drawn),.,.,-1.31
O=C(Nc1nc(-c2cccs2)cs1)c1cccc(S(=O)(=O)N2CCCCCC2)c1,-0.0652,.,-0.93
CCn1c(-c2ccc3ncccc3c2)n[nH]c1=S,.,.,3.12*
CN=C(NS(=O)(=O)c1ccc(C)cc1)c1ccccc1,.,i,.
CCSc1nc2ccccc2n1CC(N)=O,0.319,i,-1.04
C=CCOC(=O)C1=C(C)NC(=O)NC1c1ccc(CC)cc1 (stereo not drawn),.,i,.
CC(=O)Nc1cccc(-c2csc(Nc3cc(C)ccn3)n2)c1,.,.,3.12*
O=[N+]([O-])c1ccc(N2CCN(c3ccc([N+](=O)[O-])c4cccnc34)CC2)c(Cl)c1,.,i,.
N#Cc1cc(-c2ccccc2)oc1NC(=O)c1ccco1,1.12,i,-8.79*
